Measured values from ChEMBL document CHEMBL3988442, “University of Dundee, Small-Polar-MMV Screening Library” (2021).
For some of these results: Measured potencies and affinities stand elsewhere.

Assays:
Set-up in all cases: scale not given: direction of the effect not stated beside the values
[1] = target: Protein translocase subunit SecA (Escherichia coli (strain K12)) (UniProt P10408); assay: Assay to Identify E. coli SecA ATPase Inhibitors; format: functional; details: 30 µM
[2] = target: T1, Ubiquitin-activating enzyme e1, putative (Leishmania donovani (strain BPK282A1)) (UniProt E9BSI1); assay: Leishmania donovani Ubiquitin Activating Enzyme (LdE1); format: functional; details: 30 µM
T1 sequence (whole entry): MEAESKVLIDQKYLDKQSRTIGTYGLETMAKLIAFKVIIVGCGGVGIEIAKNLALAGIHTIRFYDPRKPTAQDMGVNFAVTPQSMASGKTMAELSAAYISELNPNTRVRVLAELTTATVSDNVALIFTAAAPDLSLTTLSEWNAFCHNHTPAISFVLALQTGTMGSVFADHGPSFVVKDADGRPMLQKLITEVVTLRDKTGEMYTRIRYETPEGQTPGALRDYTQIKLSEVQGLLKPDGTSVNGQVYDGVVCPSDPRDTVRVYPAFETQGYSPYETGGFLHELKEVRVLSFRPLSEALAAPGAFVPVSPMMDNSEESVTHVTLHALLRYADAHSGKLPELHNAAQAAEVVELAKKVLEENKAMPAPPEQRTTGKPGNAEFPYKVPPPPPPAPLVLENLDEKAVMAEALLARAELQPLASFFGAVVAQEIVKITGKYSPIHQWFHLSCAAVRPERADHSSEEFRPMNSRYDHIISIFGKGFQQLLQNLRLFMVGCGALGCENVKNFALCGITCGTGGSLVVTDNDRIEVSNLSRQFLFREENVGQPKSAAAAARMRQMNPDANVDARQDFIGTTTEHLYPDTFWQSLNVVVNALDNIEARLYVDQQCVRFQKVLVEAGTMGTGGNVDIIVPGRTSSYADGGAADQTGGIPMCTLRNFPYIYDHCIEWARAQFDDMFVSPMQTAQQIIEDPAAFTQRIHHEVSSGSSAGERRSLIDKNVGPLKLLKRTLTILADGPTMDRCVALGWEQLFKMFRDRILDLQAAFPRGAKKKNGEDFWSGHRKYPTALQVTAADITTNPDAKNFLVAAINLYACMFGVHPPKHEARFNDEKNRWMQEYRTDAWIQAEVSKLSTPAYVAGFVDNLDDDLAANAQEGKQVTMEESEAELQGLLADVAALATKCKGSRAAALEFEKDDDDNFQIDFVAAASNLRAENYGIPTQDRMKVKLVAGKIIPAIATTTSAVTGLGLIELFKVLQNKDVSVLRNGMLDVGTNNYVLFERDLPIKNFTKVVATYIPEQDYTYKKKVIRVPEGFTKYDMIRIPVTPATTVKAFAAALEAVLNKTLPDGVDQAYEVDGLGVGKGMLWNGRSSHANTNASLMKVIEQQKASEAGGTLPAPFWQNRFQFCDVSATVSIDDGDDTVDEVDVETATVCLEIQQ

[3] = target: Sialic acid-binding Ig-like lectin 9 (Homo sapiens) (UniProt Q9Y336); assay: Hs-Siglec9 ALPHAscreen SOP 20170721; details: 10 µM
Chain of Sialic acid-binding Ig-like lectin 9 (Homo sapiens) (Q9Y336 whole entry): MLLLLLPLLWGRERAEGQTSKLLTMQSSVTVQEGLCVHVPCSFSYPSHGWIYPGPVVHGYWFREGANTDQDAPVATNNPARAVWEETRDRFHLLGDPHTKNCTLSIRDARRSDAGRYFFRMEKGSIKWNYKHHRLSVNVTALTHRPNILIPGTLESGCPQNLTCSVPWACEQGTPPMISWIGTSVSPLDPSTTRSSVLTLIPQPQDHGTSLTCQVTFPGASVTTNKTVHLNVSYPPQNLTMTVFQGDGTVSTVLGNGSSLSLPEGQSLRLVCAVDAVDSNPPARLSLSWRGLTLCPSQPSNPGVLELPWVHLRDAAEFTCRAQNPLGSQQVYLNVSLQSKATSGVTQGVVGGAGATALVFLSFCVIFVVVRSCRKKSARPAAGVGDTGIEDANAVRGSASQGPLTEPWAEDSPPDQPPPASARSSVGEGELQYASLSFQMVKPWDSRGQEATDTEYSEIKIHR

Trypanosoma cruzi = assay: Trypanosoma cruzi phosphomannomutase and mannose-1-phosphate guanylyltransferase assay; format: functional; details: 10 µM
[4] = target: T2, Arginase-2, mitochondrial (Homo sapiens) (UniProt P78540); assay: in vitro enzyme assay to detect the production of urea directly proportional to the activity of Arginase II; format: functional; details: 33.3 µM; also: in the data most compounds retested in dose-response had high values
T2 sequence (whole entry): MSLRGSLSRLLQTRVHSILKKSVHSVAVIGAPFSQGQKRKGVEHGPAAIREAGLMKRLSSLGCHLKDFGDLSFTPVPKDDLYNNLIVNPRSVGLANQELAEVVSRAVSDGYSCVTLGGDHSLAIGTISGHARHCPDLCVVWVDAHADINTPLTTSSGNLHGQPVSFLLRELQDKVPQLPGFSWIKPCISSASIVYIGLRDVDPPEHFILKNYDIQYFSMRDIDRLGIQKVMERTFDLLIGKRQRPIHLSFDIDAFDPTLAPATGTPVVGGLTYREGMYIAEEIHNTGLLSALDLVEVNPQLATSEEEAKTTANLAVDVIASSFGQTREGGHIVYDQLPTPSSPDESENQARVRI

[5] = target: T3, Proteasome subunit beta (Trypanosoma cruzi) (UniProt O96673); assay: Trypanosoma cruzi proteasome chymotrypsin-like activity (TcProtChymo) assay.; also: in the data most compounds retested in dose-response had high values; format: functional; details: 9.37 µM
T3 sequence (whole entry): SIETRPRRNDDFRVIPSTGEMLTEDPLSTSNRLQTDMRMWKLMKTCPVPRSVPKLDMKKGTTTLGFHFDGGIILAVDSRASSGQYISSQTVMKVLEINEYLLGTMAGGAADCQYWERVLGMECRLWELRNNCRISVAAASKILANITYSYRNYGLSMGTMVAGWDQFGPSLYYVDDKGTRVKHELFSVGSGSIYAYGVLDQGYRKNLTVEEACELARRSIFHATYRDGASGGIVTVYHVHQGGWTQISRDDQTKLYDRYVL

Homo sapiens = species on record: Homo sapiens; assay: To identify inhibition of the IFN signalling (Jak-Stat) pathway via expression of an eGFP reporter gene under the control of an IFN-stimulated response element (ISRE) containing MxA promoter.; format: functional; details: 30 µM
[6] = target: T4, Tyrosyl-tRNA synthetase, putative (Trypanosoma cruzi (strain CL Brener)) (UniProt Q4DSP6); assay: Trypanosoma cruzi tyrosyl tRNA synthetase (TcYRS) _High Tyrosine SOP; format: functional; details: 30 µM; also: in the data most compounds retested in dose-response had high values
T4 sequence (whole entry): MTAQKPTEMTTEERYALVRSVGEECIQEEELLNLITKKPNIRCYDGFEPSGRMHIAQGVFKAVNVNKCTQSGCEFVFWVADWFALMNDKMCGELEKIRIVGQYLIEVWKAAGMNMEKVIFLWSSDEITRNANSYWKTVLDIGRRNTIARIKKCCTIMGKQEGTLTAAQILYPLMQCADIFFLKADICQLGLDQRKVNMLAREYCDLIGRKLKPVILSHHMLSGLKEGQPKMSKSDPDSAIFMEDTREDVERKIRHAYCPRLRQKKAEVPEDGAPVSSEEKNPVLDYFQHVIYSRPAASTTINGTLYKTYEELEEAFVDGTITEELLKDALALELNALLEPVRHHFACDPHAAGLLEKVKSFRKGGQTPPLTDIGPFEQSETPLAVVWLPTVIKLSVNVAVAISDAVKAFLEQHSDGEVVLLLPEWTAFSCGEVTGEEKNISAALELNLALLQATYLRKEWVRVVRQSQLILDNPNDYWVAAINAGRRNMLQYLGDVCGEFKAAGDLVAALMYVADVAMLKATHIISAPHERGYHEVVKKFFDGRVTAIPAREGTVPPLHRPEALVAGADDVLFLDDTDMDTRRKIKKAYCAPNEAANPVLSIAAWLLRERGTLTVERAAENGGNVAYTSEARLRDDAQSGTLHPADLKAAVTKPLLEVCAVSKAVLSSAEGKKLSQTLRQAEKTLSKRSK

[7] = target: T4, Tyrosyl-tRNA synthetase, putative (Trypanosoma cruzi (strain CL Brener)); assay: Trypanosoma cruzi tyrosyl tRNA synthetase (TcYRS) SOP; format: functional; details: 30 µM
[8] = target: Chromo domain-containing protein 1 (Saccharomyces cerevisiae (strain ATCC 204508 / S288c) (Baker's yeast)) (UniProt P32657); assay: ScCHD-1 Enzyme Inhibition Assay; format: functional; details: 30 µM; also: in the data most compounds retested in dose-response had high values
Chain of Chromo domain-containing protein 1 (Saccharomyces cerevisiae (strain ATCC 204508 / S288c) (Baker's yeast)) (P32657 whole entry, the tested form may be a part): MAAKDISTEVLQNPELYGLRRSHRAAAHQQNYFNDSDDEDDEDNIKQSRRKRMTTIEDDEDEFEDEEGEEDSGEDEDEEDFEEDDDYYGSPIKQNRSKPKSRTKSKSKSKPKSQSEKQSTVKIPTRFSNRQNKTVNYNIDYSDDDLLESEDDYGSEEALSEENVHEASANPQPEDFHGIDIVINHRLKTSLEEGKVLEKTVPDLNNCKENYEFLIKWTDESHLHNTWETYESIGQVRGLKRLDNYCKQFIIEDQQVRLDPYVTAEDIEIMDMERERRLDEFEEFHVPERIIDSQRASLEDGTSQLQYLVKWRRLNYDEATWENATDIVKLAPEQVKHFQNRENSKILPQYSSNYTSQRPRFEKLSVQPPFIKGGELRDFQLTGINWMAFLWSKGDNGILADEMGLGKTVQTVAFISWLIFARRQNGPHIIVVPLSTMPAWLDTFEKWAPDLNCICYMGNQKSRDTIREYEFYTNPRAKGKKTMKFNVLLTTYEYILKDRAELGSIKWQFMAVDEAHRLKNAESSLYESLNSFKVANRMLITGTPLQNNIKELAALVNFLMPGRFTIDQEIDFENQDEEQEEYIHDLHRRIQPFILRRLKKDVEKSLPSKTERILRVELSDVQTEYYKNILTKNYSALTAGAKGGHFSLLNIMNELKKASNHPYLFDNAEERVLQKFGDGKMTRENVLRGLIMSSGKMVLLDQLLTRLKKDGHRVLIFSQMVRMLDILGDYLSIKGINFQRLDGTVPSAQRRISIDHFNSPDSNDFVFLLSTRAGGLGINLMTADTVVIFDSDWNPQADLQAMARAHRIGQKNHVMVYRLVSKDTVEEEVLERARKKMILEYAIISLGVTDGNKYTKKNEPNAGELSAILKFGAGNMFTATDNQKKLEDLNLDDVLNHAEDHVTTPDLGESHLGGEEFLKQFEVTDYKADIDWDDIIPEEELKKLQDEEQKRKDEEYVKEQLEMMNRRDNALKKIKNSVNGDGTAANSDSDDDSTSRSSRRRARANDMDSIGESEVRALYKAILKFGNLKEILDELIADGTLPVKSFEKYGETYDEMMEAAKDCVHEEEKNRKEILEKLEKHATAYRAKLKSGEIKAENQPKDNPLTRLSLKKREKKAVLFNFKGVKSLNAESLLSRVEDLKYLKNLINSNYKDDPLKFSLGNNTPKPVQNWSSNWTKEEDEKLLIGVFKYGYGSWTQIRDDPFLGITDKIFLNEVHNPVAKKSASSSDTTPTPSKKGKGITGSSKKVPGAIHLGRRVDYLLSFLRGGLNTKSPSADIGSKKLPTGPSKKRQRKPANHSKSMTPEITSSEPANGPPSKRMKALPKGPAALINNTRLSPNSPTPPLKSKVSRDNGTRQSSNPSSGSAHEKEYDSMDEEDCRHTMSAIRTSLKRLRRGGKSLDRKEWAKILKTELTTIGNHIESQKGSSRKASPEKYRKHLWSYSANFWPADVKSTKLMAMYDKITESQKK

Chain of Protein translocase subunit SecA (Escherichia coli (strain K12)) (P10408 whole entry): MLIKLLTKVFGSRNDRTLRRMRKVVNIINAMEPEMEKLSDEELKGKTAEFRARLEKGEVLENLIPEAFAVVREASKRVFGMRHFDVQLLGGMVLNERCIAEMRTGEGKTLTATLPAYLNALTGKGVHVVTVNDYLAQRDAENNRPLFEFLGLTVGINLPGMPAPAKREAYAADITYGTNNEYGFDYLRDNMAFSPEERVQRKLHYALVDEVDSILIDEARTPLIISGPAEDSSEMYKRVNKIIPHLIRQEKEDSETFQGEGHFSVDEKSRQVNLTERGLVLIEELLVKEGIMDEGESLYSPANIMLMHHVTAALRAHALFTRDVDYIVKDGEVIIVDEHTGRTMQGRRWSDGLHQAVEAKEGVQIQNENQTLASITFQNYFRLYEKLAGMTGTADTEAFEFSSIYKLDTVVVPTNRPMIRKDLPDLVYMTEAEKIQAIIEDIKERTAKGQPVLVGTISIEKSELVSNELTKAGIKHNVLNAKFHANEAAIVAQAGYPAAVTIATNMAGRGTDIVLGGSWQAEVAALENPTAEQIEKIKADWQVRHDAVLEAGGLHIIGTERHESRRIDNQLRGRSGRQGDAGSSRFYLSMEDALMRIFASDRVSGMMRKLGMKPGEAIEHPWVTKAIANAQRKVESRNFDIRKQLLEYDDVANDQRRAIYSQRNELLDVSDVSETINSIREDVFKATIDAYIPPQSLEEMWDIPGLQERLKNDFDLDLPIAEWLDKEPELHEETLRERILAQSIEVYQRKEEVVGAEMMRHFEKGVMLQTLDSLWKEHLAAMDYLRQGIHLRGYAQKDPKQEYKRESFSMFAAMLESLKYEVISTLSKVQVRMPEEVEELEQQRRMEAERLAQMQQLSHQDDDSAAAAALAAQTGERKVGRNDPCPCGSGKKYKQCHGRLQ

Row | Compound | Percent Effect [1] | Percent Effect [2] | Percent Effect [3] | Percent Effect (Trypanosoma cruzi) | Percent Effect [4] | Percent Effect [5] | Percent Effect (Homo sapiens) | Percent Effect [6] | Percent Effect [7] | Percent Effect [8]
1 | Cc1cnn(CC2CCCN2C(=O)c2ccc3nnc(C)n3c2)c1 (stereo not given) | -1.55% | -5.13% | -9.94% | 1.03% | 2.87% | 4.01% | 8.47% | -2.39% | -3.61% | -5.71%
2 | Cc1nc(CN2CCCC(CCNS(C)(=O)=O)C2)c[nH]1 (stereo not given) | -6.15% | 0% | 1.08% | -0.873% | 3.85% | 1.71% | 7.77% | 3.72% | 9.76% | -0.429%
3 | CC(C)n1[nH]c(=O)c2c1NC(=O)CC2c1cccc(OC(F)F)c1 (stereo not given) | -3.01% | 2.7% | -4.26% | -8.63% | -1.75% | 16.1% | 27.6% | 1.6% | 2.44% | -5.54%
4 | O=S(=O)(N1CCCC1)N1CCCCC1CCc1ccccc1 (stereo not given) | -6.97% | 0% | -0.69% | -3.59% | -1.05% | 13% | 25.4% | -3.72% | -4.88% | -0.676%
5 | CCc1nc(C2CCCN2C(=O)C2=COCC2)no1 (stereo not given) | -6.76% | 0% | 1.81% | -4.02% | -0.444% | -2.46% | 12.2% | 4.74% | -2.56% | -3.47%
6 | Cc1ccc(CN2CCC(c3nnc(CN4CCCCC4)n3C)CC2)o1 | -5.23% | 0% | 2.13% | -0.873% | -0.35% | 5.99% | 1.11% | 1.6% | 4.88% | 3.06%
7 | CNC(=O)C1(c2cnccn2)CCCN1C(=O)c1ccccc1OC (stereo not given) | 0.772% | 14.7% | -7.91% | -1.77% | -3.98% | 9.36% | 17.4% | -2.12% | 5% | -18.1%
8 | CC(=O)N1CCc2c(nc(-c3ccncc3)nc2N(C)CC(O)CO)C1 (stereo not given) | -4.98% | 2.7% | 3.26% | -2.62% | 5.94% | 3.94% | 12.2% | 5.85% | 14.6% | -4.24%
9 | O=C(COc1ccc2c(c1)CCC2)NS(=O)(=O)c1cncc(Br)c1 | -2.61% | 2.56% | 1.99% | 9.3% | -3.28% | 3.33% | 7.32% | -3.35% | 1.21% | 1.12%
10 | Cc1cnc(C(=O)N2CCCCC2c2[nH]ncc2S(C)(=O)=O)cn1 (stereo not given) | -1.18% | 4% | 4.14% | -0.986% | -1.77% | 4.93% | -6.39% | 6.35% | 12.5% | -18.4%
11 | COc1cccc2c1OCC(C(=O)N1CCN(S(C)(=O)=O)CC1)C2 (stereo not given) | -5.76% | 16.2% | 16.9% | 6.69% | 11.5% | 9.25% | 11.4% | 7.98% | 17.1% | -8.92%
12 | CC(C)(C)c1cn2nc(N3CCC[C@@H]3CO)sc2n1 | -2.65% | 10.3% | -1.69% | -0.282% | 2.87% | 6.57% | 2.26% | 2.39% | 13.2% | -0.0525%
13 | CN(Cc1cn2ccccc2n1)C1CCCN(c2cccnn2)C1 (stereo not given) | -0.768% | 26% | -7.59% | 0.187% | -4.71% | 15.1% | -3.7% | 7.84% | 18.8% | -9.66%
14 | CC(C)NC(=O)CC1COC2(CCN(Cc3ccccc3)CC2)C1 (stereo not given) | -1.47% | 16.9% | -1.95% | -2.25% | 2.28% | 16.2% | -3.75% | 7.73% | 10% | -5.41%
15 | c1cnn(CC2CCCN2Cc2nc(-c3ccoc3)no2)c1 (stereo not given) | -4.7% | 5.33% | 2.88% | 3.41% | -4.88% | 10.3% | -9.56% | 4.74% | 7.69% | -12.5%
16 | Cc1c(F)cc(C(=O)O)cc1S(=O)(=O)Nc1cccc(C(F)F)c1 | -2.31% | -2.56% | 2.65% | 1.03% | 0.41% | 6.23% | 11.6% | -1.44% | -3.61% | -0.222%
17 | Cc1[nH]ccc1C(=O)N1CCCC(c2nccn2Cc2cscn2)C1 (stereo not given) | -7.46% | -5.41% | 27.9% | 9.99% | 57% | 15.2% | 8.11% | 7.98% | 17.1% | -3.33%
18 | Cc1ccc(CC(=O)N2CCc3nnc(N(C)C)cc3C2)cn1 | 0.88% | 20.5% | -4.67% | -0.469% | 2.05% | 13.6% | 16.2% | 6.22% | 10.8% | -4.95%
19 | COC1CC2(CCN(Cc3ccc4c(c3)OCO4)CC2)C1 | -2.7% | 24.7% | -4% | -2.63% | 1.83% | 10% | -11.4% | 6.76% | 12.5% | -8.26%
